33 compounds from PubChem BioAssay (Tox21) can be followed below.

Inconclusive results are not listed. A call without a number means that no potency is given here. Active and inactive are the calls of the source. Unless noted, the call rests on the fitted dose curve; in most records, active means well fitted curve in the direction sought with a large enough effect in the repeat runs; inconclusive means weak or mixed curves; inactive means no such curve, though single readings can be large; an effect the other way counts as inactive or inconclusive.

The first assay is described as follows: qHTS assay to identify small molecule agonists of the progesterone receptor (PR) signaling pathway - cell viability counter screen (AID 1346799; calls by dose curve; further: nearly all actives have a fitted effect of over 45% in size; further: potency means the concentration at half of the fitted maximal effect). The conditions noted are these: PR-UAS-bla HEK293T viability, CellTiter-Glo luminescence, 16 h; series mostly up to 92.4 µM. A digest of the protocol: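 Cytotoxicity in PR-bla HEK293T cells: 16 h compound, 37C; CellTiter-Glo added post-FRET read; luminescence after 30 min RT.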
For orientation: qHTS replaces the single test concentration by a dilution series.
`CCCCCCCCCC[N+](C)(CCCCCCCCCC)CCC[Si](OC)(OC)OC`: the Potency was 24.3 µM (active).

`CCOC(=O)[C@H](O)[C@@H](O)C(=O)OCC`: the Potency entry was “inactive”.

Regarding `CCc1c(C)cc(N)c(CC)c1N`, the Potency result was “inactive”.

A further assay in a line: qHTS assay to identify small molecule antagonists of the TGF-beta/Smad signaling pathway - cell viability counter screen (AID 1346824). Further: nearly all actives have a fitted effect of over 50% in size. Further: potency means the concentration at half of the fitted maximal effect. To be noted: SBE-bla HEK293T viability, CellTiter-Glo luminescence; series mostly up to 76.8 µM. The method in brief:
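Cytotoxicity counter-screen run in the same wells as the beta-lactamase Smad reporter read: CellTiter-Glo luminescence after 30 min at room temperature. HEK 293T SBE-bla cells had 5 hr compound exposure at 37 C with TGF-beta1 (0.25 ng/mL stock).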
With `COc1cc([C@@H]2c3cc4c(cc3[C@@H](O[C@@H]3O[C@@H]5CO[C@@H](C)O[C@H]5[C@H](O)[C@H]3O)[C@H]3COC(=O)[C@H]23)OCO4)cc(OC)c1O`, the Potency entry is “inactive”.

Regarding `CCCOC(=O)c1ccc(O)cc1`, the Potency entry was “inactive”.

`CCOc1ccc([N+](=O)[O-])cc1`: the Potency entry was “inactive”.

For `O=C1C=CC(=O)N1c1cccc(N2C(=O)C=CC2=O)c1`, the Potency was 54.9 µM (active).

Consider `O=C1CCC/C=C\CCCCCCCCCC1`, for which the Potency entry is “inactive”.

For `CSc1nnc(C(C)(C)C)c(=O)[nH]1`, the Potency entry was “inactive”.

`Brc1cc(Br)cc(Br)c1`: the Potency entry was “inactive”.

As to `c1ccc2occc2c1`, the Potency entry was “inactive”.

Regarding `CCCCCCCCCCCCN1CCCC1=O`, the Potency entry was “inactive”.

Take `Cc1ccc(Cl)c(N)c1Cl`: the Potency result is “inactive”.

Regarding `CCSCC`, the Potency result is “inactive”.

In the case of `CCCCCCCC/C=C\CCCCCCCC(=O)N(CCO)CCO`, the Potency result was “inactive”.

Regarding `CN1CCN(C)CC1`, the Potency entry was “inactive”.

In the case of `Cc1c(Cl)c(=O)oc2cc(O)ccc12`, the Potency entry is “inactive”.

On to `Nc1ccc(Oc2cccc(Oc3ccc(N)cc3)c2)cc1`, for which the Potency entry is “inactive”.

As to `CN1CC[C@H](c2c(O)cc(O)c3c(=O)cc(-c4ccccc4Cl)oc23)[C@H](O)C1`, the Potency result is “inactive”.

With `O=S(=O)(c1ccc(OCc2ccccc2)cc1)c1ccccc1O`, the Potency result is “inactive”.

`S=C1NC=NC2N=CNC12` (configuration not stated): the Potency is 3.47 µM (active).

`O=C(N[C@H](CO)[C@H](O)c1ccc([N+](=O)[O-])cc1)C(Cl)Cl`: the Potency entry is “inactive”.

In the case of `C=CCc1cc(S(=O)(=O)c2ccc(O)c(CC=C)c2)ccc1O`, the Potency result was “inactive”.

For the compound `CCCC(=O)c1cc(O)c(O)cc1O`, the Potency result was “inactive”.

`CC/C=C\C/C=C\C/C=C\CCCCCCCC(=O)OC`: the Potency result was “inactive”.

With `O=c1[nH]cccc1O`, the Potency result is “inactive”.

Turning to `COc1cc2ncnc(Nc3cccc(Cl)c3)c2cc1OC`, the viability change, negative = cytotoxic was 0.414% [at 15.8 µM] (inactive).

As for `CC(C)=NNC(N)=S`, the Potency entry was “inactive”.

On to `c1ccc(-c2ccccc2-c2ccccc2)cc1`, for which the Potency entry was “inactive”.

As for `CC1(C)[C@H]2CC[C@]1(C)C(=O)C2`, the Potency entry is “inactive”.

As for `CCCCCCCCOC(=O)c1cc(O)c(O)c(O)c1`, the Potency entry is “inactive”.

A short description of a further assay: qHTS assay to identify small molecule agonists of the TGF-beta/Smad signaling pathway - cell viability counter screen (AID 1346829). Further: nearly all actives have a fitted effect of over 45% in size. Further: potency means the concentration at half of the fitted maximal effect. On activity change, negative = cytotoxicity: top concentration of the series differs between compounds. The conditions noted are these: SBE-bla HEK293T viability, CellTiter-Glo luminescence, 5 h; series mostly up to 76.8 µM. The method in brief: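 Here the cytotoxicity of library compounds is measured in SBE-bla HEK 293T cells treated for 5 hr, using CellTiter-Glo added to wells already read for the beta-lactamase reporter.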
`COc1cc([C@@H]2c3cc4c(cc3[C@@H](O[C@@H]3O[C@@H]5CO[C@@H](C)O[C@H]5[C@H](O)[C@H]3O)[C@H]3COC(=O)[C@H]23)OCO4)cc(OC)c1O`: the Potency entry is “inactive”.

`CCCOC(=O)c1ccc(O)cc1`: the Potency result was “inactive”.

As to `CCOc1ccc([N+](=O)[O-])cc1`, the Potency entry is “inactive”.

As to `O=C1CCC/C=C\CCCCCCCCCC1`, the Potency entry was “inactive”.

Take `CCOC(=O)[C@H](O)[C@@H](O)C(=O)OCC`: the Potency entry is “inactive”.

For the compound `CSc1nnc(C(C)(C)C)c(=O)[nH]1`, the Potency entry was “inactive”.

As for `Brc1cc(Br)cc(Br)c1`, the Potency entry was “inactive”.

Consider `c1ccc2occc2c1`, for which the Potency entry is “inactive”.

For `Cc1ccc(S(=O)(=O)C(I)I)cc1`, the Potency was 49 µM (active).

Regarding `CCCCCCCCCCCCN1CCCC1=O`, the Potency entry is “inactive”.

As to `Cc1ccc(Cl)c(N)c1Cl`, the Potency result was “inactive”.

In the case of `CCSCC`, the Potency entry is “inactive”.

In the case of `CCCCCCCC/C=C\CCCCCCCC(=O)N(CCO)CCO`, the Potency entry is “inactive”.

On to `CN1CCN(C)CC1`, for which the Potency entry is “inactive”.

Consider `Cc1c(Cl)c(=O)oc2cc(O)ccc12`, for which the Potency result is “inactive”.

In the case of `Nc1ccc(Oc2cccc(Oc3ccc(N)cc3)c2)cc1`, the Potency result is “inactive”.

As to `CN1CC[C@H](c2c(O)cc(O)c3c(=O)cc(-c4ccccc4Cl)oc23)[C@H](O)C1`, the Potency entry was “inactive”.

For `O=S(=O)(c1ccc(OCc2ccccc2)cc1)c1ccccc1O`, the Potency entry was “inactive”.

For `CCc1c(C)cc(N)c(CC)c1N`, the Potency result is “inactive”.

Regarding `O=C(N[C@H](CO)[C@H](O)c1ccc([N+](=O)[O-])cc1)C(Cl)Cl`, the Potency entry is “inactive”.

With `C=CCc1cc(S(=O)(=O)c2ccc(O)c(CC=C)c2)ccc1O`, the Potency entry was “inactive”.

Regarding `CCCC(=O)c1cc(O)c(O)cc1O`, the Potency result was “inactive”.

As for `O=c1[nH]cccc1O`, the Potency entry is “inactive”.

As for `COc1cc2ncnc(Nc3cccc(Cl)c3)c2cc1OC`, the activity change, negative = cytotoxicity was 9.42% [at 15.8 µM] (inactive).

With `CC(C)=NNC(N)=S`, the Potency result is “inactive”.

In the case of `c1ccc(-c2ccccc2-c2ccccc2)cc1`, the Potency result was “inactive”.

For the compound `CC1(C)[C@H]2CC[C@]1(C)C(=O)C2`, the Potency entry is “inactive”.

`CCCCCCCCOC(=O)c1cc(O)c(O)c(O)c1`: the Potency result was “inactive”.

A short description of another assay: qHTS assay to identify small molecule agonists of the TGF-beta/Smad signaling pathway (AID 1346859; active means well fitted activation curve with a large enough effect in the signal ratio in the repeat runs, not every such curve was filed as active; the % refers to the signal ratio). To be noted: SBE-bla HEK293T, TGF-beta/Smad beta-lactamase reporter, 5 h; series mostly up to 76.8 µM. The method in brief:
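Stable Smad binding element-beta-lactamase HEK 293T cells; 5 hr compound exposure at 37 C under 5% CO2; 2 hr room-temperature substrate step; fluorescence excited at 405 nm, collected at 460 nm and 530 nm.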
For `CCCOC(=O)c1ccc(O)cc1`, the compound was called inactive.

For the compound `CCOc1ccc([N+](=O)[O-])cc1`, the outcome was inactive.

For `O=C1C=CC(=O)N1c1cccc(N2C(=O)C=CC2=O)c1`, the compound was called inactive.

With `CCCCCCCCCC[N+](C)(CCCCCCCCCC)CCC[Si](OC)(OC)OC`, the compound was classed as inactive.

As to `O=C1CCC/C=C\CCCCCCCCCC1`, the compound was called inactive.

`CCOC(=O)[C@H](O)[C@@H](O)C(=O)OCC`: the outcome was inactive.

Turning to `CSc1nnc(C(C)(C)C)c(=O)[nH]1`, the result was inactive.

On to `Brc1cc(Br)cc(Br)c1`, for which the result was inactive.

Turning to `c1ccc2occc2c1`, the call was inactive.

For the compound `Cc1ccc(S(=O)(=O)C(I)I)cc1`, the compound was classed as inactive.

With `CCCCCCCCCCCCN1CCCC1=O`, the outcome was inactive.

In the case of `Cc1ccc(Cl)c(N)c1Cl`, the outcome was inactive.

Regarding `CCSCC`, the compound was called inactive.

Turning to `CCCCCCCC/C=C\CCCCCCCC(=O)N(CCO)CCO`, the result was inactive.

Regarding `CN1CCN(C)CC1`, the call was inactive.

With `Nc1ccc(Oc2cccc(Oc3ccc(N)cc3)c2)cc1`, the call was inactive.

For the compound `O=S(=O)(c1ccc(OCc2ccccc2)cc1)c1ccccc1O`, the call was inactive.

With `O=C(Nc1ccccc1)c1cc(Cl)ccc1O`, the call was inactive.

On to `S=C1NC=NC2N=CNC12` (configuration not stated), for which the result was inactive.

Consider `CCc1c(C)cc(N)c(CC)c1N`, for which the compound was classed as inactive.

`O=C(N[C@H](CO)[C@H](O)c1ccc([N+](=O)[O-])cc1)C(Cl)Cl`: the result was inactive.

For the compound `C=CCc1cc(S(=O)(=O)c2ccc(O)c(CC=C)c2)ccc1O`, the compound was called inactive.

Consider `CC/C=C\C/C=C\C/C=C\CCCCCCCC(=O)OC`, for which the call was inactive.

As to `O=c1[nH]cccc1O`, the compound was called inactive.

Regarding `COc1cc2ncnc(Nc3cccc(Cl)c3)c2cc1OC`, the activation was -4.98% [at 15.8 µM] (inactive).

Regarding `CC(C)=NNC(N)=S`, the compound was called inactive.

For the compound `c1ccc(-c2ccccc2-c2ccccc2)cc1`, the result was inactive.

`CC1(C)[C@H]2CC[C@]1(C)C(=O)C2`: the call was inactive.
